# High-throughput results from PubChem.
# Pf growth 48h: P. falciparum growth inhibition at 48 hours (one generation) | hit rate 5.9% among 310,000 | P. falciparum luciferase growth in erythrocytes, 48 h | Potency, µM (titrated, usually from 28.7 µM), inactives show at the highest dose activity change, negative = inhibition, most hits filed as inhibitors; note: potency is the fitted concentration of half-maximal effect; % is set by controls: 0 for no effect and ±100 for the full control effect
#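 A one-generation exposure of luciferase-tagged malaria parasites in RPMI 1640/Albumax erythrocyte culture, 37 C and 5% CO2. Inhibition is inferred from decreased luminescence after adding detection reagent.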
# Shiga inhibitor: blocks Shiga toxin action in Vero cells. Vero cells, Shiga toxin protein synthesis inhibition reporter. inhibition, % at 38.7 µM. hit rate 9.2% among 290,000. AID 2315; in the data active = inhibition mostly above about 28%, no sharp cut-off; inactive = mostly below about 43%; note: 0% is about no effect
# Pf growth 96h: inhibits malaria parasite growth, 96 h; P. falciparum luciferase reporter growth, 96 h; Potency, µM (doses to about 28.7 µM), without a hit: at the top dose activity change, negative = inhibition, most hits filed as inhibitors; hit rate 6.9% among 320,000; note: potency is the fitted concentration of half-maximal effect; % is set by controls: 0 for no effect and ±100 for the full control effect
#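 Compounds incubated with erythrocytes infected by luciferase-expressing P. falciparum (2% hematocrit, 0.05% parasitemia final) for 96 hours, 37 C in 5% CO2. Growth inhibition scored as decreased luciferase luminescence.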
# AMA1 RON2 block: disrupts binding of P. falciparum AMA1 to RON2. AlphaScreen AMA1-biotinylated RON2 peptide binding. Potency, µM (series often up to 58.2 µM), inactives show top-dose activity change, negative = inhibition, actives largely listed as inhibitors. hit rate 0.2% among 360,000. AID 720542;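 note: potency is the fitted concentration of half-maximal effect; 0% = vehicle wells and -100% = peptide control; nearly all actives have a fitted effect of over 45% in size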
#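 AMA1 (3D7) with his tag at 25 nM final met compounds first, then biotinylated RON2 peptide at 25 nM; detection used donor plus acceptor beads, 10 µg/mL apiece, read by AlphaScreen after 30 min at room temperature.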
# SARS PLpro yeast: SARS-CoV PLP inhibition in yeast; S. cerevisiae expressing SARS-CoV PLpro, growth rescue; Potency, µM (doses to about 32.9 µM), for inactives: at the top dose activity, positive = growth rescue, usual class: activators; hit rate 0.19% among 330,000; AID 485353; calls by dose curve; note: potency is the fitted concentration of half-maximal effect; 0% is about no effect; nearly all actives have a fitted effect of over 55% in size
# Cycloheximide cs: counter-screen hit for Shiga toxin inhibitors, cycloheximide; cell reporter, cycloheximide protein synthesis inhibition counterscreen; max response, %; hit rate 12% among 300,000; AID 2314; in the data active = max response mostly above about 13%, no sharp cut-off; inactive = mostly below about 14%; note: read at 38.3 µM for the half of the compounds with a filed dose; 0% is about no effect
# * = called active by the depositor; i = inactive; ? = inconclusive; . = no result given; + = active, no number; [ ] = another dose, or the depositor's remark. A selection: hits, their analogues and other compounds. The true share with any hit is near 19%. Unless noted, calls come from the whole dose curve; as a rule, active = well fitted curve in the direction sought with a large enough effect; inconclusive = small, poorly fitted or top-dose-only effect, or another doubt; inactive = no such curve, though single readings can be large; an effect the other way counts as inactive or inconclusive.
SMILES,Pf growth 48h,Shiga inhibitor,Pf growth 96h,AMA1 RON2 block,SARS PLpro yeast,Cycloheximide cs
Cc1cc(NC(=O)Nc2ccc(Cl)cc2)n(C)n1,9.7%,15.0,-15.1%,-5.1%,-0.5%,14.5
Cc1ccc(NC(=O)C2Cc3ccccc3CN2C(=O)c2ccco2)cc1S(=O)(=O)N(C)C (stereo unspecified),-13.6%,79.3*,-10.0%,-13.2%,-3.4%,30.7*
CCCn1c2ccc(C)cc2c2nnc(SCCN3CCCCC3)nc21,?,-11.1,9.28µM*,8.9%,0.3%,-4.9
COc1ccc(NC(=O)c2cc(-c3cccs3)on2)c(OC)c1,-2.8%,7.4,82.1%,0.8%,2.2%,-6.7
C=CCNC(=S)NNC(=O)COc1cccc(Cl)c1,6.8%,12.8,43.5%,29.9%,3.3%,7.1
O=C(Cc1ccccc1)Nc1cccc([N+](=O)[O-])c1,4.1%,17.9,-1.1%,-19.3%,0.1%,11.1
CC(C)(C)OC(=O)N1CCC(c2cc(-c3cccs3)n[nH]2)CC1,2.4%,19.5,?,15.0%,-1.9%,25.6*
CCCCN(C(=O)c1ccc([N+](=O)[O-])s1)c1c(N)n(CCCC)c(=O)[nH]c1=O,10.4µM*,.,?,-7.8%,-5.0%,.
Cc1[nH]c2ccccc2c1C(=O)NS(=O)(=O)Nc1ccc(F)cc1,?,-10.8,0.0%,4.3%,2.6%,-0.5
COc1ccc2oc(=O)c(C(=O)N3CCN(c4ccccc4)CC3)cc2c1,0.0%,78.0,.,-8.4%,3.4%,19.2*
CCN1C(=O)c2ccc(C(=O)Nc3nccs3)cc2C1=O,17.5%,31.1*,-8.4%,-9.6%,-4.6%,11.5*
C/C(=N\NC(=O)c1ccoc1C)c1ccc(Br)s1,36.0%,79.5*,-9.2%,41.4%,-3.8%,57.2*
Cc1[nH]c2ccccc2c1C(=O)COC(=O)c1ccc2c(=O)n3c(nc2c1)CCC3,?,-8.0,-11.3%,-2.6%,2.0%,4.8
COC(=O)CCC(=O)COc1ccccc1C#N,104.5%,62.2*,34.2%,-0.7%,-3.2%,26.6*
CCN(CC)C(=O)COn1c(SCC(=O)N(CC)CC)nc2ccccc2c1=O,-0.3%,-24.7,.,-6.4%,-3.3%,-2.4
Cc1ccc(NC2=C/C(=N/S(=O)(=O)c3cccs3)c3ccccc3C2=O)cc1C,0.657µM*,50.2*,10.7%,-14.5%,-5.2%,31.4*
COCCN(C(=O)COC(=O)CCC(=O)c1ccc(Cl)cc1)c1c(N)n(Cc2ccccc2)c(=O)[nH]c1=O,4.5%,0.6,8.3%,9.5%,-1.7%,-2.5
COc1ccc(NC(=O)c2cc(-c3ccccc3Cl)no2)cc1,33.1%,68.8*,61.6%,-1.2%,0.9%,32.4*
COc1cccc(/C=N\NC(=O)Cn2nnc3ccccc32)c1O,-18.1%,75.5*,27.2%,62.2%,0.4%,27.1*
O=S1(=O)C=C(Sc2nnc(-c3ccccc3)o2)c2ccccc21,3.7µM*,3.8,2.1%,2.5%,-19.8%,-5.4
O=C(NCC1CCCO1)C1CCN(S(=O)(=O)c2ccc(Br)cc2)CC1 (stereo unspecified),1.1%,-22.8,3.8%,-9.6%,-0.2%,-3.0
COc1ccc(NC(=O)/C(=C\c2cccnc2)NC(=O)c2cccs2)cc1,-8.2%,-9.5,25.2%,-4.6%,8.3%,-1.2
Cc1ccc(NC(=O)/C(=C\c2cccnc2)NC(=O)c2ccco2)cc1,?,30.9,3.29µM*,0.7%,16.4%,7.2
CCOc1cc(/C=N/O)ccc1OCc1ccc(C)cc1,53.1%,+,-18.8%,-5.5%,-14.0%,26.8*
COc1ccccc1NC(=O)CCC(=O)N/N=C(/C)c1ccc(C)cc1,8.9%,-16.8,20.2%,78.4%,2.7%,-3.0
SMILES,Pf growth 48h,Shiga inhibitor,Pf growth 96h,AMA1 RON2 block,SARS PLpro yeast,Cycloheximide cs
O=[N+]([O-])c1cc(Cl)ccc1N1CCN(c2cccc(C(F)(F)F)c2)CC1,?,-13.1,11.7µM*,?,5.2%,-0.2
O=C(COc1ccccc1)NC(=S)Nc1cccc([N+](=O)[O-])c1,5.1%,16.6,1.65µM*,46.3%,-12.6%,7.3
Cc1ccc(CSCC(=O)Nc2ccc3c(c2)OCO3)cc1,.,57.4*,-100.0%,-6.0%,?,21.3
O=C(Nc1cccc(NC(=O)c2ccco2)c1)c1cccc(Br)c1,0.0%,85.8*,-13.5%,4.1%,-23.8%,20.5
CCN(CC(=O)NC(C)C)C(=O)Cc1ccc(C)c(C)c1,-6.6%,4.1,-10.7%,0.1%,1.3%,-0.3
Cn1c(SCc2ccccc2C#N)nc2ccccc2c1=O,0.0%,-2.9,0.0%,0.9%,1.7%,-1.2
Cc1ccc(C)c(/C(O)=C2\C(=O)C(=O)N(CCCN3CCOCC3)C2c2cccnc2)c1 (stereo unspecified),14.8%,-10.1,1.85µM*,-8.5%,7.5%,-2.1
O=C(NCCCN1CCOCC1)c1ccc2c(c1)N(Cc1ccccc1F)C(=O)c1ccccc1S2=O (stereo unspecified),-24.2%,-8.1,14.7µM*,11.9%,6.2%,-7.7
COc1cccc(C(C(=O)NC2CCCC2)N(Cc2ccc(C)cc2)C(=O)c2ccco2)c1OC (stereo unspecified),?,17.5,-22.0%,5.5%,8.4%,-2.8
CCOC(=O)c1c(C)[nH]c(C(=O)OCC(=O)NCCc2ccc(OCC)c(OCC)c2)c1C,13.1µM*,.,?,-15.4%,5.5%,.
CC(C)Sc1ncnc2[nH]ncc12,.,.,.,0.0%,.,.
Cn1c(/C=C/c2ccc(Cl)cc2)nc2ccccc2c1=O,78.8%,46.2*,?,21.5%,-6.4%,24.5*
O=C1NC(=O)C(=Cc2ccccc2[N+](=O)[O-])S1,.,.,.,-13.3%,.,.
CSc1nc(N)nc(SCC(=O)Nc2cccc(F)c2)c1C#N,?,77.0*,-6.4%,10.7%,1.5%,28.4
COc1cc(/C=N\NC(=O)OC(C)(C)C)ccc1OC(=O)c1ccco1,?,81.9*,36.7%,-7.4%,-2.3%,18.8
NC(=O)[C@H](Cc1cc2ccccc2s1)NC(=O)[C@@H]1CC2(CC(c3cccc(NC(=O)[C@@H]4CCC(=O)N4)c3)=NO2)CN1C(=O)/C=C/Sc1ccccc1 (stereo partly specified),13.1µM*,23.6,?,-3.1%,-1.8%,-2.0
CC(=O)c1cccc(NC(=O)C(=O)c2cn(CC(=O)N3CCCCC3)c3ccccc23)c1,0.0%,16.9,16.7%,-1.0%,-1.7%,7.6
Cc1ccc(C(=O)Nc2nc(C)c(C(=O)N(C)C)s2)o1,-2.7%,79.7*,10.7%,-7.1%,-9.3%,37.2*
CC(C)(C)[C@H]1COC(=O)[C@@H](Cc2ccc(F)cc2)CC/C=C/C[C@@H](CC(=O)N[C@H](CO)Cc2ccccc2)C(=O)N1,.,.,.,4.3%,-4.1%,.
CC(=O)Oc1ccc(-c2csc(Nc3cccc(C)n3)n2)cc1,84.0%,91.2*,?,11.0%,-6.6%,45.3*
O=C1c2cccc3c([N+](=O)[O-])ccc(c23)C(=O)N1CCc1ccccn1,9.9%,1.0,24.2%,-2.8%,-0.8%,-1.7
Cc1ccc(Cl)cc1N1CCN(S(=O)(=O)c2cnc[nH]2)CC1,.,-11.0,-2.3%,19.7%,-5.8%,-4.3
CCCCCC(=O)N1CC2(CC(c3cccc(NC(=O)COc4ccc(Cl)cc4)c3)=NO2)C[C@@H]1C(N)=O (stereo partly specified),10.4µM*,-6.0,13.1µM*,5.5%,4.9%,-1.6
N#Cc1nc(-c2ccccc2F)oc1NCc1ccccc1,.,25.8,?,0.0%,-4.8%,18.1*
